This is an account of results in the supplement of paper PMC8728848.

Only a selection was taken, and the strongest signals are over-represented in it overall.

Common to all, as to experiment: glycan array binding signal (z-score within array); higher = stronger binding
What all share (conditions): glycan notation: IUPAC condensed, linker removed

The subject of assay [1] is Gal(b1-4)GlcNAc(b1-3)Gal(b1-4)GlcNAc(b1-3)Gal(b1-4)GlcNAc(b1-3)Gal(b1-4)GlcNAc(b1-3)Gal(b1-4)GlcNAc(b1-2)Man(a1-3)[Gal(b1-4)GlcNAc(b1-3)Gal(b1-4)GlcNAc(b1-3)Gal(b1-4)GlcNAc(b1-3)Gal(b1-4)GlcNAc(b1-3)Gal(b1-4)GlcNAc(b1-2)Man(a1-6)]Man(b1-4)GlcNAc(b1-4)[Fuc(a1-6)]GlcNAc. The method, boiled down:
(§1)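 From the Consortium for Functional Glycomics database, 3228 arrays were curated, keeping only those whose protein sequence was available. Binding is given as a within-array Z-score averaged across arrays sharing a protein sequence and across linkers. Negative Z-scores can be read as non-binding.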

For assay [2], the system named is Gal(b1-4)GlcNAc(b1-3)Gal(b1-4)GlcNAc(b1-3)Gal(b1-4)GlcNAc(b1-3)Gal(b1-4)GlcNAc(b1-3)Gal(b1-4)GlcNAc(b1-3)Gal(b1-4)GlcNAc(b1-2)Man(a1-3)[Gal(b1-4)GlcNAc(b1-3)Gal(b1-4)GlcNAc(b1-3)Gal(b1-4)GlcNAc(b1-3)Gal(b1-4)GlcNAc(b1-3)Gal(b1-4)GlcNAc(b1-3)Gal(b1-4)GlcNAc(b1-2)Man(a1-6)]Man(b1-4)GlcNAc(b1-4)GlcNAc. The method, boiled down: as §1
Assay [3] has as its system Gal(b1-4)GlcNAc(b1-3)[Fuc(a1-3)GlcNAc(b1-6)]Gal(b1-4)Glc. The method, boiled down: as §1
The subject of the next assay is Gal3S(b1-4)GlcNAc. The method, boiled down:
as §1

For assay [4], the system named is Gal3S(b1-4)[Fuc(a1-3)]GlcNAc. Put shortly:
as §1

Assay [5] concerns Gal(b1-4)GlcNAc(b1-3)Gal(b1-4)GlcNAc. Put shortly: as §1
Assay [6] relates to Gal3S(b1-3)[Fuc(a1-4)]GlcNAc. The method, boiled down: as §1
Assay [7] relates to Gal(b1-4)GlcNAc(b1-3)Gal(b1-4)GlcNAc(b1-3)Gal(b1-4)GlcNAc. Put shortly:
as §1

The next assay relates to Gal(b1-6)Gal. Put shortly:
as §1

A further assay relates to Gal3S(b1-3)GlcNAc. The method, boiled down:
as §1

Assay [8] deals with Gal(b1-4)GlcNAc(b1-3)Gal(b1-4)GlcNAc(b1-3)GalNAc. The method, boiled down: as §1
Assay [9] has as its system Gal(b1-4)GlcNAc(b1-3)Gal(b1-4)[Fuc(a1-3)]GlcNAc(b1-3)Gal(b1-4)[Fuc(a1-3)]GlcNAc. The method, boiled down:
as §1

Assay [10] deals with Gal(b1-4)GlcNAc(b1-3)GalNAc. Put shortly: as §1
The test system of another assay is Gal(b1-4)Glc. The method, boiled down: as §1
A further assay deals with Gal3S(b1-4)Glc. Put shortly:
as §1

For assay [11], the system named is Gal(b1-4)GlcNAc(b1-6)[Gal(b1-3)]GalNAc. The method, boiled down: as §1
For a further assay, the system named is Gal(b1-4)GlcNAc. Put shortly:
as §1

The next assay deals with Gal3S(b1-3)GalNAc. The method, boiled down:
as §1

Assay [12] deals with Gal3S(b1-4)[Fuc(a1-3)]Glc6S. The method, boiled down: as §1
Assay [13] concerns Gal(b1-4)GlcNAc(b1-3)Gal(b1-4)[Fuc(a1-3)GlcNAc(b1-6)]Gal(b1-4)Glc. Put shortly:
as §1

As for AgI/IIC123-GFP (Streptococcus mutans), the “glycan array binding signal (z-score)” value in assay [1] was 5; in assay [2], 1.82; in assay [3] it was 0.19; in the assay on Gal3S(b1-4)GlcNAc, -0.345; in [4] it was 0.852.

Take BambL (Burhholderia ambifaria), Q0B4G1: the “glycan array binding signal (z-score)” value was -0.314 in [5] and 0.713 in assay [6].

Regarding Wza (Escherichia coli), P0A930, the “glycan array binding signal (z-score)” value was 2.94 in assay [7], -0.876 with Gal(b1-6)Gal and 0.986 in the assay with Gal3S(b1-3)GlcNAc.

For the substance “AgI/II Vhelical-GFP (Streptococcus mutans)”, the “glycan array binding signal (z-score)” value is -0.113 in assay [1] and 6.41 in assay [8].

As to Epa22, the “glycan array binding signal (z-score)” value was -0.575 in assay [9], -0.621 in [10] and -0.173 in assay [3].

For LcI (Legionella pneumophila), the “glycan array binding signal (z-score)” value in the assay with Gal(b1-4)Glc is 0.081; in the assay on Gal3S(b1-4)Glc it was 3.4.

Consider GspB (Streptococcus gordonii), Q939N5, for which the “glycan array binding signal (z-score)” value was -0.783 in assay [7] and -0.739 in assay [11].

As to “SpGH101 (Streptococcus pneumoniae), Q8DR60”, the “glycan array binding signal (z-score)” value with Gal(b1-4)GlcNAc was -0.157; in the assay on Gal3S(b1-3)GalNAc it was 5.02; in assay [12] it was 0.164.

As for “SiiE (Salmonella typhimurium), A0A0H3NVH0”, the entries for the “glycan array binding signal (z-score)” value in assay [7], in assay [13] and in assay [6] were 0.446, -0.187 and -0.012, respectively.
